# Sampled rows, rich in hits. Any-hit rate of the full collection: about 2.2%.
# CHRM4 agonist = agonists of human muscarinic M4 receptor (CHRM4); P08173; CHO-K1 hM4/Gqi5, Fluo-8 calcium fluorescence; vehicle 0%, full acetylcholine response 100%; activation, % at 3 µM; hit rate 0.14% among 360,000; AID 624127;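 active = activation above the run mean over all test wells plus 3 SD, cut at about 32% in these data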;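 note: peak over basal fluorescence ratio per well then scaled between controls; 0% = DMSO wells and 100% = acetylcholine at EC100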
# CHRM1 PAM = positive allosteric modulators of human M1 muscarinic receptor. hit rate 0.088% among 360,000. AID 588819. CHO-K1 hM1, Fluo-8 calcium fluorescence, ACh EC20; 0% = ACh EC20, 100% = maximal ACh. activation, % at 3 µM. P11229; in the data active = activation above about 19%, passing the limit was not always enough
# Target sequence (P11229 whole entry, looked up): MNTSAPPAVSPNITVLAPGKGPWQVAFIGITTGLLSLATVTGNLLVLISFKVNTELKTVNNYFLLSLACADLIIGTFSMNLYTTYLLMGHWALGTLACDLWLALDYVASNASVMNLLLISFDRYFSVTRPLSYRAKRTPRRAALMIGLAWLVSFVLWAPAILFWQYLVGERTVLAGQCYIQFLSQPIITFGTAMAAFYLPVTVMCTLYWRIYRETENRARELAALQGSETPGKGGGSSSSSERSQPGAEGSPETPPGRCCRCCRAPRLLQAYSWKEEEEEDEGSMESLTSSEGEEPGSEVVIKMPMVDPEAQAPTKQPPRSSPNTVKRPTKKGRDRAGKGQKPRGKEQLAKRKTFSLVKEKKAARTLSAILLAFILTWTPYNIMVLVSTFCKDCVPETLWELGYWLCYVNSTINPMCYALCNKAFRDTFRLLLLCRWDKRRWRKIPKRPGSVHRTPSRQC
# M1 ag = human M1 muscarinic receptor agonism | P11229 | CHO-K1 hM1, Fluo-8 calcium fluorescence, agonist mode; 0% DMSO, 100% acetylcholine EC100 | activation, % at 3 µM | hit rate 0.33% among 360,000 | AID 588814;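 active = activation above the run's mean compound activation plus 3 SD, cut at about 16% in these data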;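 note: peak over basal fluorescence ratio within a 140 s kinetic read after compound addition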
# CHRM4 antagonist = blocks acetylcholine activation of human M4 receptor; P08173; CHO-hM4 cells, ACh EC80, Fluo-8 calcium fluorescence; inhibition, % at 3 µM; hit rate 0.73% among 360,000; AID 624125;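 active = inhibition above its plate's cutoff, the mean inhibition of sample wells plus 3 SD, cut at about 27% in these data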;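 note: 0% = acetylcholine EC80 with DMSO and 100% = DMSO without agonist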
# CHRM1 antagonist = antagonists of human M1 muscarinic receptor; P11229; CHO-K1 hM1, Fluo-8 calcium fluorescence, ACh EC80 antagonist; inhibition, % at 3 µM; hit rate 1.3% among 360,000;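 active = percent inhibition above its own plate's cutoff, namely the mean of that plate's compound wells plus 3 SD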;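 note: peak over basal fluorescence ratio during 140 s after agonist addition; 0% = ACh EC80 plus DMSO and 100% = DMSO alone without agonist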
# CHRM4 PAM = CHRM4 positive allosteric modulation. CHO-K1 hM4/Gqi5, Fluo-8 calcium fluorescence, ACh EC20; 0% = ACh EC20, 100% = maximal ACh. AID 624126. P08173. activation, % at 3 µM. hit rate 0.4% among 360,000;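 active = activation above its plate's cutoff, the mean activation of sample wells plus 3 SD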
# Numbers without * were called inactive.
SMILES,CHRM4 agonist,CHRM1 PAM,M1 ag,CHRM4 antagonist,CHRM1 antagonist,CHRM4 PAM
CC(C)NC(=O)N(C)C[C@H]1Oc2ccc(NS(=O)(=O)c3cn(C)cn3)cc2C(=O)N([C@H](C)CO)C[C@@H]1C,0,7,-5,1,-6,3
O=C(CCN1C(=O)C2CCCCC2C1=O)Nc1nc2ccc(F)cc2s1 (stereo not given),2,4,-4,1,0,5
CCCCn1c(N)c(N(Cc2ccccc2OC)C(=O)CSCC(=O)Nc2ccc(C)cc2)c(=O)[nH]c1=O,0,8,-5,-5,-4,10
CSc1ccc(CN(C)C(=O)C(Cc2ccccc2)NC(=O)c2ccccc2)cc1 (stereo not given),22,-14,0,9,44*,-12
O=C(Nc1cccc(C(F)(F)F)c1)C1Cc2c(-c3ccc(Cl)cc3)ccnc2O1 (stereo not given),1,2,-1,-37,-14,17*
CCCCC(CC)C1OCC(C[N+]2(C)CCOCC2)O1 (stereo not given),1,-21,-10,8,43*,-14
Cc1cccc(S(=O)(=O)NC(=O)C2(C)CCN2C(=O)Cc2cc(F)ccc2F)c1 (stereo not given),0,13,-10,-4,102*,-1
CN1CCN(CCc2nc3cc(NC(=O)c4ccco4)ccc3n2C)CC1,0,11,-3,10,-11,1
Nc1c(N(CCC2=CCCCC2)C(=O)Cc2ccc(F)cc2)c(=O)[nH]c(=O)n1Cc1ccccc1,8,-4,19*,-1,10,4
CC(Sc1ccc(Cl)cc1)C(=O)N(C)CC(=O)Nc1ccc(N2CCOCC2)cc1 (stereo not given),5,-7,-2,-16,18*,-3
CC(=O)CC(c1ccccc1)S(=O)(=O)c1ccc(C)cc1 (stereo not given),1,-4,-2,4,27*,6
CCOC(=O)c1cc2n(n1)C(C(F)(F)C(F)(F)F)CC(C)N2 (stereo not given),0,19,17*,-1,-33,1
Cc1cc(C)cc(NC(=S)/C(=C(\[O-])c2ccc(Cl)cc2Cl)[n+]2ccccc2)c1,0,13,-1,2,-18,2
CCOC(=O)C1CCCN(c2ccc(NC(=O)c3snc4c(=O)[nH]c(C)nc34)cc2)C1 (stereo not given),2,0,-5,5,0,2
CN(CCN(C)C(C)(C)C)C(=O)C(c1ccccc1)c1ccccc1,1,-27,-6,91*,97*,-55
O=C(CN1C(=O)S/C(=C\C=C\c2ccccc2)C1=O)Nc1ccccc1C(=O)O,0,10,-4,24,-17,7
CSc1ccc2c(c1)C(N1CCN(C)CC1)Cc1ccccc1S2 (stereo not given),25,-22,-1,55*,79*,-18
CN(C)S(=O)(=O)c1ccc(C(=O)Nc2ccc(CCC(=O)N3CCCC3)cc2)cc1,1,1,-5,1,-2,10
CC(=O)c1sc(NC(=O)CS(=O)(=O)c2ccccc2)nc1-c1ccccc1,1,0,-3,1,-8,-7
CCn1c(CC(=O)Nc2ccc(C)c(Cl)c2)nnc1SCc1ccc(Cl)c(Cl)c1,1,-7,-6,7,0,-9
Cn1c(=O)[nH]c(=O)c2c1nc(N1CCCCC1)n2CCSc1nc2ccccc2o1,0,0,-1,81*,-1,-13
NS(=O)(=O)c1ccc(CCNC(=O)CCCCCn2c(=S)[nH]c3ccc(Br)cc3c2=O)cc1,17,-9,0,21,41*,-14
CN(CCCCOc1ccc(F)cc1)Cc1ccccc1,1,-12,-7,1,12,-11
NC(=O)c1nsc(C(=O)N(c2ccccc2F)C(C(=O)NCc2ccccc2)c2ccc(O)cc2)c1N (stereo not given),20,-23,1,17,39*,-12
Cc1nnc(N2CCCC(C(=O)NCc3cccc(F)c3)C2)c2nn(-c3ccccc3)c(C)c12 (stereo not given),0,-16,-6,6,30,-8
SMILES,CHRM4 agonist,CHRM1 PAM,M1 ag,CHRM4 antagonist,CHRM1 antagonist,CHRM4 PAM
CC(NS(=O)(=O)/C=C/c1ccccc1)c1ccccc1 (stereo not given),-1,4,-10,4,5,0
COc1ccc(-c2csc(N(CCCN(C)C)C(=O)c3cccs3)n2)cc1,9,-7,5,-2,30*,-14
CC(C(=O)OCC(=O)c1ccccc1)N1C(=O)C2C3CCC(C3)C2C1=O (stereo not given),0,-5,-3,3,16,-8
O=C1c2ccccc2S(=O)(=O)N1Cc1nnc(-c2ccccc2Br)o1,7,11,3,-3,-8,3
COc1ccc(S(=O)(=O)Nc2cccc3c2O[C@H](CN(C)S(=O)(=O)c2cccs2)[C@@H](C)CN([C@H](C)CO)C3=O)cc1,3,-5,-7,5,9,-5
COc1ccc(NC(=O)N2CCCC(c3nc(-c4ccc(OC)cc4)no3)C2)cc1 (stereo not given),10,-2,5,-2,2,-7
COc1cccc(OC)c1C(=O)NC(=S)Nc1ccc2c(c1)Cc1ccccc1-2,1,-3,-1,12,2,-7
CC(Oc1cc(F)ccc1[N+](=O)[O-])C(=O)Nc1ccc(S(=O)(=O)N2CCCC2)cc1 (stereo not given),10,-26,-5,-14,73*,-35
COC(=O)c1ccc(COC(=O)c2ccc(CS(=O)(=O)c3ccc(C)cc3)cc2)cc1,1,-10,-3,2,22*,8
CC(=O)Nc1nc(-c2cccc3ccccc23)cs1,-1,-1,-4,-10,4,-6
COc1cc(OC)c(OC)cc1CN1CCCC(C(=O)c2ccc3c(c2)OCO3)C1 (stereo not given),0,-13,-10,7,6,-9
CN1CCCN(C(c2ccccc2)c2ccc(Cl)cc2)CC1 (stereo not given),9,-27,-7,83*,100*,-19
COc1ccc(CNc2ncnc3c2[nH]c2ccccc23)cc1,22,-14,6,20,37*,-15
C[N+](C)(C)CCCCCC(=O)/C=N/O,1,-2,29*,3,-7,-4
O=Nc1c(O)n(Cc2ccc(Cl)c(Cl)c2)c2ccccc12,-2,25*,19*,2,-23,-7
CNC(=O)c1ccc(Nc2nnc(-c3ccc(C)c(S(=O)(=O)NCC4CCCO4)c3)c3ccccc23)cc1 (stereo not given),2,-2,-7,-5,3,9
Cc1ccc(S(=O)(=O)N[C@H](C(=O)N2CCC(C(=O)N[C@H](C(=O)O)c3ccccc3)CC2)C(C)C)cc1,0,6,0,-2,-9,9
CCN(CC)CC#CC(C)(C)OC(C)=O,1,-2,-13,4,4,9
COC(=O)c1cc(C(=O)CC(C)C)c[nH]1,0,3,-4,-4,2,1
Cc1cccc(N2CCN(C(=O)CCn3c(=S)[nH]c4cc5c(cc4c3=O)OCO5)CC2C)c1 (stereo not given),6,-5,0,40*,1,31*
COc1ccc2cc1Oc1ccc(cc1)C[C@H]1c3cc(c(OC)cc3CCN1C)Oc1c(OC)c(OC)cc3c1[C@H](C2)N(C)CC3,6,-25,-7,78*,91*,-17

# From PubChem BioAssay
